FLuc modulator – firefly luciferase modulation, counter-screen for miR-21 project. hit rate 6.9% among 360,000. Potency, µM (titrated, usually from 57.5 µM), actives largely listed as inhibitors. purified FLuc, Km substrates, luminescence inhibition. P08659; note: nearly all actives have a fitted effect of over 55% in size
Target sequence (P08659 whole entry, looked up): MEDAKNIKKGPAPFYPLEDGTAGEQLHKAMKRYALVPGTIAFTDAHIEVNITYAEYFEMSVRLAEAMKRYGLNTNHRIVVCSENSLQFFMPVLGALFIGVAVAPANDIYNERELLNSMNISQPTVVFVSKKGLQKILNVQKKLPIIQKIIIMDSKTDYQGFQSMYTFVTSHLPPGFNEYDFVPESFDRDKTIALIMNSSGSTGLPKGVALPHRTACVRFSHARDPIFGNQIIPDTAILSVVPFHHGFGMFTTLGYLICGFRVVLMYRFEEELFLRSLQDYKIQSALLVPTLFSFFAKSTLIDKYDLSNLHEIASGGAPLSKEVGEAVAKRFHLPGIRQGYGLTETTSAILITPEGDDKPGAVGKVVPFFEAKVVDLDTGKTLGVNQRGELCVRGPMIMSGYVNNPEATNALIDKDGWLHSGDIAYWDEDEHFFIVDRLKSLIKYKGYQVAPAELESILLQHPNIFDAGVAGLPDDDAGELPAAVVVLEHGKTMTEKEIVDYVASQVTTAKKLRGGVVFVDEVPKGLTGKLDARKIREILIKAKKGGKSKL
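Purified P. pyralis luciferase (10nM final) with 10uM D-luciferin and 10uM ATP (Km levels) in 50mM Tris acetate pH 7.5, 10mM Mg acetate, 0.01% Tween-20, 0.05% BSA; qHTS 6-point titration, ~60 µM downward; luminescence read.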
NPC1 prom act – activates the NPC1 promoter; hit rate 2.4% among 320,000; Potency, µM (series often up to 9.22 µM), usual class: activators; Huh7 NPC1 promoter luciferase reporter, 24 h; note: nearly all actives have a fitted effect of over 60% in size
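Huh7 cells stably carrying NPC1 promoter–luciferase, plated in Opti-MEM with 10% FBS for 2 h, were exposed to compound in DMSO for 24 h at 37 °C; luciferase reagent was added for 10 min and luminescence read.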
ELG1 genotox – genotoxicity induction in ELG1-luciferase HEK293T cells | hit rate 1.3% among 330,000 | Potency, µM (top dose mostly 46 µM), actives largely listed as activators | HEK293T ELG1-luciferase reporter, luminescence, 16 h; note: nearly all actives have a fitted effect of over 60% in size
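After overnight (16 hr) compound treatment at 37 °C, ELG1-luciferase HEK293T cells were lysed with ONE-Glo; luminescence quantified 30 min later at room temperature.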
Rab9 promoter act – activators of Rab9 promoter; Huh7 Rab9 promoter-luciferase reporter, luminescence, 24 h; Potency, µM (highest dose often 9.22 µM), usual class: activators; hit rate 2.8% among 320,000; note: nearly all actives have a fitted effect of over 60% in size
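Luminescence read-out: Huh7 cells stably expressing Rab9-luciferase, treated 24 h with compound at 37 °C, then lysed with luciferase reagent for 10 min at ambient before reading.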
SMN2 splice enh – SMN2 splice variant enhancement | HEK293 SMN2-luciferase splicing reporter, luminescence, 30-36 h | Potency, µM (series often up to 46.1 µM), hits mostly activators | hit rate 2.8% among 210,000; note: nearly all actives have a fitted effect of over 55% in size
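HEK293 cells carry an SMN2 minigene-luciferase reporter in which exon 7 inclusion puts luciferase in frame. Cells were seeded at 2000 cells/well, attached for 10-12 hours, then exposed to compounds for 30-36 hours at 37C before ONE-Glo luminescence.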
KinaseGlo FLuc – counter-screen: inhibitors of Kinase-Glo firefly luciferase; Q27757; Kinase-Glo luciferase, ATP luminescence, 8 min; Potency, µM (series often up to 38.3 µM), hits mostly inhibitors; hit rate 0.28% among 200,000; AID 1379; note: nearly all actives have a fitted effect of over 60% in size
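Compounds were added to a substrate mix at pH 7.2 (50 mM imidazole, 10 uM ATP, within the enzyme's linear range), followed by Kinase-Glo detection reagent; luminescence was measured after 8 minutes at ambient temperature.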
Each line names hits and unclear results; the compound was inactive in the other large screens. A selection: hits, their analogues and other compounds. The true share with any hit is near 7.3%. Calls come from the whole dose curve; as a rule, active = well fitted curve in the direction sought with a large enough effect; inconclusive = small, poorly fitted or top-dose-only effect, or another doubt; inactive = no such curve, though single readings can be large; an effect the other way counts as inactive or inconclusive.

COC(=O)c1oc2ccc(Br)cc2c1-n1cccc1	none
COCCn1c(C)cc(C(=O)COC(=O)c2cccc(O)c2)c1C	FLuc modulator 0.107µM, NPC1 prom act inconclusive, ELG1 genotox inconclusive, Rab9 promoter act inconclusive (no result: SMN2 splice enh, KinaseGlo FLuc)
CC1=NN(C(N)=S)C(=O)C1N=Nc1ccccc1C (stereo not given)	FLuc modulator 21µM, SMN2 splice enh inconclusive
O=C(NCc1cccs1)c1nc(-c2cccs2)no1	FLuc modulator inconclusive, NPC1 prom act inconclusive, ELG1 genotox inconclusive, Rab9 promoter act inconclusive, SMN2 splice enh inconclusive
CN(C)c1ccc(-c2nc(N(C)Cc3ccco3)c3ccccc3n2)cc1	SMN2 splice enh 10µM (no result: FLuc modulator, NPC1 prom act, ELG1 genotox, Rab9 promoter act)
CCOC(=O)N1CCN(C(=O)C2CCN(S(=O)(=O)c3ccc(OCC)cc3)CC2)CC1	none (no result: SMN2 splice enh, KinaseGlo FLuc)
COc1ccc(CNC(=O)c2cc3sccc3n2C)cc1	none (no result: NPC1 prom act, ELG1 genotox, Rab9 promoter act, KinaseGlo FLuc)
Cn1c(/C=C/c2cccc(Br)c2)nc2ccccc2c1=O	FLuc modulator 15µM (no result: SMN2 splice enh, KinaseGlo FLuc)
Cc1nc(NC(=O)CSc2nnnn2C)sc1C	FLuc modulator inconclusive, NPC1 prom act inconclusive, ELG1 genotox inconclusive, Rab9 promoter act inconclusive, SMN2 splice enh 11µM
CC1CCCCN1Cc1c(O)ccc2c(=O)c(-c3ccccc3Cl)c(C(F)(F)F)oc12 (stereo not given)	none (no result: NPC1 prom act, ELG1 genotox, Rab9 promoter act, KinaseGlo FLuc)
CCOC(=O)c1cc(-c2ccc(/C=C3/C(=O)NC(=O)C(C#N)=C3C)o2)ccc1Cl	FLuc modulator inconclusive
C1=Nc2ccccc2CN1c1ccccc1	FLuc modulator 15µM, NPC1 prom act inconclusive, ELG1 genotox inconclusive, Rab9 promoter act inconclusive, SMN2 splice enh 7.9µM
O=c1c(/C=C(\O)c2ccc(F)cc2)nc2ccccc2n1-c1ccccc1	FLuc modulator inconclusive, ELG1 genotox inconclusive, Rab9 promoter act inconclusive
O=C(NCCCn1ccnc1)c1cn(-c2ccccc2)nc1-c1ccc(F)cc1	FLuc modulator 10.7µM
CCc1cccc(CC)c1NC(=O)c1cccc(N)c1	none
COc1ccc(NC(=O)CN(C)C(=O)c2cn(-c3ccccc3)nc2-c2ccc(F)cc2)cc1	FLuc modulator 21µM (no result: SMN2 splice enh, KinaseGlo FLuc)
Nc1ccc2nc3c(=O)n(CCc4ccccc4)c(=O)[nH]c3nc2c1	none (no result: SMN2 splice enh, KinaseGlo FLuc)
CC(C)(C)NC(=O)CSc1nc(-c2ccc(F)cc2)cs1	FLuc modulator 6.75µM, NPC1 prom act 3.55µM, ELG1 genotox inconclusive, Rab9 promoter act 2µM, SMN2 splice enh 14.1µM
CSCCC(NS(=O)(=O)c1cccc(C(F)(F)F)c1)C(=O)N(C)CCOc1ccc(Cl)cc1 (stereo not given)	none (no result: SMN2 splice enh, KinaseGlo FLuc)
Cc1ccc(C2=NN(C(=S)Nc3ccccc3)C(c3ccco3)C2)cc1 (stereo not given)	FLuc modulator 7.6µM, NPC1 prom act 2.8µM, ELG1 genotox inconclusive, Rab9 promoter act 3.2µM, SMN2 splice enh 13µM
C/C(=N\Nc1nc(C)cc(C)n1)c1ccc(C)o1	none (no result: SMN2 splice enh, KinaseGlo FLuc)
CN=c1nc(-c2ccccc2)n(-c2ccccc2)s1	FLuc modulator 15µM, ELG1 genotox inconclusive, SMN2 splice enh inconclusive
O=C(NN=C1CCCCCC1)c1c[nH]c2ccccc12	FLuc modulator 12µM
Cc1nn(-c2ccccc2)c(Cl)c1/C=N/NC(=O)OC(C)(C)C	FLuc modulator 15.1µM, NPC1 prom act 2.82µM, Rab9 promoter act 2µM, SMN2 splice enh 17.8µM
CCOC(=O)c1cnc(SCC(=O)N2CCN(C(=O)c3ccco3)CC2)nc1N	none
O=C(N/N=C/c1ccc[nH]1)c1ccccc1O	FLuc modulator 9.5µM, ELG1 genotox inconclusive, Rab9 promoter act inconclusive (no result: SMN2 splice enh)
O=C(COC(=O)C1CCN(S(=O)(=O)c2cccc3cccnc23)CC1)c1ccccc1	none
CC(=O)c1c(C)[nH]c(C(=O)Nc2cccc(S(=O)(=O)N3CCOCC3)c2)c1C	ELG1 genotox inconclusive, SMN2 splice enh 8.91µM
CC(=O)Nc1nc(-c2cccs2)cs1	FLuc modulator inconclusive, NPC1 prom act inconclusive
Cc1ccc(CNC(=O)Nc2cc(C(=O)NCc3cccc(F)c3)ccc2N2CCCC2)cc1	none (no result: NPC1 prom act, ELG1 genotox, Rab9 promoter act, SMN2 splice enh, KinaseGlo FLuc)
CCOc1cccc(OCCCn2c(-c3ccc(Br)cc3)nc3ccccc3c2=O)c1	none (no result: NPC1 prom act, ELG1 genotox, Rab9 promoter act, KinaseGlo FLuc)
CC(=O)c1cccc(NC(=O)CCS(=O)(=O)c2cc(Br)cc3c2N(C(=O)C2CC2)CC3)c1	none (no result: NPC1 prom act, ELG1 genotox, Rab9 promoter act, KinaseGlo FLuc)
C#CCSc1nnc(-c2ccccc2)c(=O)[nH]1	none (no result: SMN2 splice enh)
O=C(NN=C1CCCCCC1)c1cc2ccccc2cc1O	FLuc modulator 16.9µM (no result: SMN2 splice enh, KinaseGlo FLuc)
CNc1sc(C(=O)c2cccs2)c(N)c1-c1nc2ccccc2s1	FLuc modulator 2.69µM, NPC1 prom act 3.98µM, ELG1 genotox inconclusive, Rab9 promoter act 2.82µM, SMN2 splice enh 5.01µM
Cc1cccc(N(CC(=O)O)CC(=O)O)c1	SMN2 splice enh inconclusive
O=c1c(-c2ccc(Cl)cc2)c[nH]n1-c1ccccc1	FLuc modulator 9.53µM, NPC1 prom act inconclusive (no result: SMN2 splice enh, KinaseGlo FLuc)
Cc1cc(Cl)ccc1OCC(=O)Nc1nc(-c2cccnc2)cs1	none (no result: SMN2 splice enh, KinaseGlo FLuc)
COc1ccc(C2=NN(c3ccccc3)C(c3cn(CCC(=O)O)nc3-c3ccccc3)C2)cc1 (stereo not given)	FLuc modulator 4.26µM
COc1cc(OC)cc(C(=O)Nc2ccc(-c3nc4ccccc4s3)c(C)c2)c1	none (no result: NPC1 prom act, ELG1 genotox, Rab9 promoter act, SMN2 splice enh, KinaseGlo FLuc)
O=C(O)c1ccc(NC(=O)c2cn(-c3ccccc3)nc2-c2ccccc2)cc1	FLuc modulator 1.2µM, SMN2 splice enh inconclusive
O=C(NCc1ccc2c(c1)OCO2)c1ccccn1	none
CCC(O)c1cc2c(cc1NC(=O)c1cccc(Br)c1)OCCO2 (stereo not given)	none (no result: NPC1 prom act, ELG1 genotox, Rab9 promoter act, KinaseGlo FLuc)
